The source of these data is PubChem BioAssay AID488847 (NMMLSC, 2010).

The campaign covered roughly 330,000 compounds. About 1,900 (0.58%) were called active. The sample holds actives, similar compounds and a random draw of the others, so the mix is not that of the screen.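 The calls were made as follows: active = inhibition of aptamer binding above 40%, roughly 3 SD of noise, on plates passing a quality check; inactive = the rest.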

Chain of Beta-adrenergic receptor kinase 1 (Homo sapiens) (P25098 whole entry, looked up): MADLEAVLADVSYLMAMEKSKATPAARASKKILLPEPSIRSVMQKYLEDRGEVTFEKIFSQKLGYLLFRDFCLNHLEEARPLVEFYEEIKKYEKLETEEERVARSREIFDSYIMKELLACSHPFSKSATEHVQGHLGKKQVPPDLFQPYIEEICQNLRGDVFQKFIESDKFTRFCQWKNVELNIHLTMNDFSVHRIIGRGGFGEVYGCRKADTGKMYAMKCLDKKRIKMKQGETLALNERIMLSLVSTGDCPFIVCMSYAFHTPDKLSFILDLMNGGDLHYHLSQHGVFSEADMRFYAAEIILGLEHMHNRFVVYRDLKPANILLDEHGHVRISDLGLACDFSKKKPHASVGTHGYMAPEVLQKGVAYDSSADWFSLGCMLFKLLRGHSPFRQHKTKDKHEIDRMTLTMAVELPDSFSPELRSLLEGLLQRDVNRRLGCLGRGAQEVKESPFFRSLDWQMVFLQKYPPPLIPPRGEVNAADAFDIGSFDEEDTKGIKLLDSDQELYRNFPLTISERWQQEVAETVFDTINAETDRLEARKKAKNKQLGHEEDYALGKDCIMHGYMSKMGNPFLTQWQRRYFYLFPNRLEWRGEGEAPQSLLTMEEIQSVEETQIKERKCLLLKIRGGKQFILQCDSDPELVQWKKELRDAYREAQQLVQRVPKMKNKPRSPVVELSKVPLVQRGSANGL

This assay concerns the target Beta-adrenergic receptor kinase 1 (Homo sapiens) (UniProt P25098). Description: compounds blocking aptamer binding on GRK2 – biochemical, human GRK2, bead flow cytometry, HTS, primary screen (AID 488847).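 Also: median bead fluorescence of bound FAM aptamer so fluorescent compounds give negative values.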 As to conditions: FAM-aptamer displacement from GRK2, at 10 µM, active compounds read high. Background: Flow cytometry measures light scatter and fluorescence of single cells or particles in a stream.
As to `O=c1c([N+](=O)[O-])cccn1Cc1ccc(F)cc1Cl`, the inhibition of aptamer binding is 0% (inactive).

For `Cc1nnc(SCC(=O)N2c3ccccc3C(C)(c3ccc(Cl)cc3)CC2(C)C)s1` (stereo not drawn), the inhibition of aptamer binding is 72% (active). Turning to `Cc1ncc(CC(=O)n2cc(C(=O)c3cc(Cl)ccc3O)cn2)s1`, the inhibition of aptamer binding is 6% (inactive). Regarding `COC(=O)c1ccc(C)c(NC(=O)C2CC(=O)N(C3CCCC(C)C3C)C2)c1` (stereo not drawn), the inhibition of aptamer binding was 63% (active). Turning to `Cc1cccc(Cn2c(N3CCN(c4ccccc4)CC3)nc3c2c(=O)n(C)c(=O)n3C)c1`, the inhibition of aptamer binding is 0% (inactive).

In the case of `Cc1ccc(-c2cc(=O)[nH]c(NCc3ccccc3)n2)cc1`, the inhibition of aptamer binding was 2% (inactive). Turning to `Cc1ccc(S(=O)(=O)NCCSC(C)(C)C)cc1`, the inhibition of aptamer binding was 1% (inactive). Take `CCN1C(=O)[C@H]2[C@@H](c3ccc(SC4CCCCC4)c(OC)c3)N[C@@](Cc3ccccc3)(C(=O)OC)[C@H]2C1=O`: the inhibition of aptamer binding is 0% (inactive). Regarding `Cc1cc(OCC(=O)N(C)c2c(N)n(Cc3ccccc3)c(=O)[nH]c2=O)c(C(C)C)cc1Cl`, the inhibition of aptamer binding is 1% (inactive). As for `Cc1cc2cc(CNC(=O)c3ccc(S(=O)(=O)N4CCOCC4)cc3)ccc2[nH]1`, the inhibition of aptamer binding was 3% (inactive). For `S=C(NNC(=S)NC1CC2CCC1C2)NC1CC2C=CC1C2` (stereo not drawn), the inhibition of aptamer binding was 0% (inactive).

Consider `CC(C)c1ccc(/C=C2\NC(=O)NC2=O)cc1`, for which the inhibition of aptamer binding was 0% (inactive).

In the case of `O=c1[nH]c(SCc2ccccc2)nnc1-c1ccccc1`, the inhibition of aptamer binding was 80% (active). For the compound `Cc1ccc(NN=Nc2nc3c([nH]2)c(=O)n(C)c(=O)n3C)cc1`, the inhibition of aptamer binding was 0% (inactive). In the case of `COc1ccc(C2c3ccc(O)cc3Oc3ncn(CCCO)c(=N)c32)cc1OC` (stereo not drawn), the inhibition of aptamer binding is 0% (inactive). Regarding `Cc1ccc(C(=O)COC(=O)CCCC(=O)NC2CCCCC2)cc1[N+](=O)[O-]`, the inhibition of aptamer binding was 0% (inactive). As for `COc1ccc(Nc2cc(Sc3ccc(OC)cc3)ncn2)cc1`, the inhibition of aptamer binding is 46% (active).

Regarding `O=C(CNC(=O)c1ccc(Br)o1)Nc1ccccc1`, the inhibition of aptamer binding is 1% (inactive).

As to `CSc1nnc(SCc2nc3sc(C(=O)O)c(C)c3c(=O)[nH]2)s1`, the inhibition of aptamer binding is 13% (inactive).

Turning to `CC1(c2cccc([N+](=O)[O-])c2)CC(C)(C)N(C(=O)c2ccccc2)c2ccccc21` (stereo not drawn), the inhibition of aptamer binding was 0% (inactive). `COc1ccc(S(=O)(=O)N2CCOCC2)cc1C(=O)NC1CCCCC1`: the inhibition of aptamer binding is 3% (inactive). As for `C=CC[C@@H](CC(=O)N[C@@H](CO)Cc1ccccc1)C(=O)NCCOC(=O)[C@@H](CC=C)CC(=O)OC(C)(C)C`, the inhibition of aptamer binding was 94% (active). Take `Nc1cc(N2CCCCCC2)c2nonc2c1[N+](=O)[O-]`: the inhibition of aptamer binding was 0% (inactive). `Cc1ccc(OCc2cc(C(=O)N(C)CCn3ccnc3C)no2)cc1C`: the inhibition of aptamer binding was 4% (inactive).

Turning to `CC(C)(C)Nc1nc(-c2ccccn2)nc2ccccc12`, the inhibition of aptamer binding was 0% (inactive). On to `CN(C(=O)c1cccc([N+](=O)[O-])c1)c1ccccc1C(=O)NCc1ccccc1`, for which the inhibition of aptamer binding is 1% (inactive). The value for `CN1C(=O)CC(N2CCN(c3ccccn3)CC2)C1=O` (stereo not drawn) was 1% (inactive); that for `C=C(C)C(=O)Nc1cccc(C2=NOC3(C2)C[C@H](C(N)=O)N(C(=O)C(c2ccccc2)c2ccccc2)C3)c1` (stereo partly drawn) was 91% (active).
